Cruzain noTriton: qHTS Assay for Promiscuous and Specific Inhibitors of Cruzain (without detergent) | purified cruzain, Z-FR-AMC fluorescence, no detergent | Cruzipain (Trypanosoma cruzi), P25779 | Potency, µM, without a hit: max response, negative = inhibition, actives largely listed as inhibitors | AID 1476, 2009 | actives 2.3% (n = 200,000);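 note: plate controls were enzyme without inhibitor for no effect and buffer without enzyme for full effect; nearly all actives have a fitted effect of over 40% in size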
Target sequence (P25779 123-467 limits assumed): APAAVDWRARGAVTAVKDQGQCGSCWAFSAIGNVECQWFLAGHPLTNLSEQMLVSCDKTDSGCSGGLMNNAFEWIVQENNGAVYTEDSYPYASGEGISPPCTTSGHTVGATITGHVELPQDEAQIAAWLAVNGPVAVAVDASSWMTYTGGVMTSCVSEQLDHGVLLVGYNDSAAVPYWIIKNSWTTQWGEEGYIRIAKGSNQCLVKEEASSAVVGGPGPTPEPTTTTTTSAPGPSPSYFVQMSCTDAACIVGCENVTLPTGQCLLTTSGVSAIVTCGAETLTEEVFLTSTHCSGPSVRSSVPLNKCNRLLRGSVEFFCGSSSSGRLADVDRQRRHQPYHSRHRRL
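Purified cruzain at 1.5 nM, pre-incubated 15 min with compound at room temperature in 100 mM sodium acetate pH 5.5, 5 mM DTT, 0.00005% Triton X-100. Reaction started with 2 uM Z-FR-AMC; AMC fluorescence increase over 60 s gives rate.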
Cruzain Triton: qHTS Assay for Promiscuous and Specific Inhibitors of Cruzain (with detergent). purified cruzain, Z-FR-AMC fluorescence, 0.01% Triton. Potency, µM, for inactives: max response, negative = inhibition, usual class: inhibitors. actives 0.43% (n = 200,000);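 note: plate controls were neutral wells for no effect and buffer without enzyme for full effect; nearly all actives have a fitted effect of over 40% in size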
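In this qHTS format, compounds are incubated with 1.5 nM cruzain for 15 min at room temperature before 2 uM Z-FR-AMC is added. Release of AMC is followed at 360/450 nm, and progress is taken as the 60 s fluorescence difference.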
* = called active by the depositor; ? = inconclusive. Hits are enriched below; roughly 2.5% of the tested compounds scored in any of these assays. Calls come from the whole dose curve; as a rule, active = well fitted curve in the direction sought with a large enough effect; inconclusive = small, poorly fitted or top-dose-only effect, or another doubt; inactive = no such curve, though single readings can be large; an effect the other way counts as inactive or inconclusive. Potency is the fitted concentration of half-maximal effect.

SMILES	Cruzain noTriton	Cruzain Triton
Cn1nccc1C(=O)OCC(=O)Nc1nc(-c2ccccc2)cs1	-5.9%	-8.2%
Cc1occc1C(=O)N/N=C/C1=C(N2CCOCC2)C(=C\c2ccc(Cl)cc2Cl)/CC1	25.1µM*	-5.0%
COC(=O)c1ccc(C23CC4(C2)[C@H](CN(Cc2ccc(-c5ccccc5)cc2)[C@@H]4c2ccccc2)C3c2ccc(C(F)(F)F)cc2)cc1 (some centres not stated)	?	1.0%
Cc1ccc(C2c3c(-c4ccccc4O)n[nH]c3C(=O)N2CCc2ccccc2)cc1 (configuration not stated)	?	-11.2%
O=C(Nc1ccc(F)c(F)c1)c1cc(S(=O)(=O)N2CCN(c3ccccn3)CC2)ccc1F	3.2%	-4.3%
Cc1ccc(SCc2nnc(NC(=O)c3ccccc3)s2)cc1	10µM*	6.5%
COc1ccc(/C=N/n2cc(-c3ccc(OC)cc3)nc2N)cc1	31.6µM*	-8.2%
Cc1ccccc1C(=O)Nc1nnc(S(=O)(=O)N2CCc3ccccc32)s1	21.6%	1.4%
O=C(CCNC(=O)c1ccccc1)Oc1ccc([N+](=O)[O-])cc1	25.1µM*	-21.6%
COc1ccc(Cl)cc1-n1c(/C=C/c2cccc3ccccc23)nc2ccccc2c1=O	31.6µM*	0.5%
CCNC(=O)COC(=O)CNC(=O)c1cc(Cl)cc([N+](=O)[O-])c1	7.94µM*	7.94µM*
CCOc1ccc(C(=O)N2CCC(c3ccncc3)CC2)cc1	-8.5%	4.0%
O=C(O)C1NCCc2ccccc21 (configuration not stated)	10.5%	4.0%
O=C(NCc1ccccc1)c1ccc2nc(-c3ccco3)c(-c3ccco3)nc2c1	7.94µM*	?
CCOCCCNC(=O)c1cc2c(=O)n(C)c3ccccc3c2n1C	-10.6%	-1.7%
CCC1=Nc2cc(C(=O)NC3CCCC3)ccc2Sc2ccc(Cl)cc21	7.94µM*	-3.5%
COc1ccc(/C=N/NC(=O)c2cccc([N+](=O)[O-])c2)cc1OC(=O)c1ccccc1	25.1µM*	-0.8%
O=C(CS(=O)(=O)c1cccc2nsnc12)NCc1ccc(Cl)cc1	-8.4%	2.2%
Cc1cccc(-c2nc3ccccc3n3c(-c4ccccc4)c4c(=O)n(C)c(=O)n(C)c4c23)c1	-6.4%	-0.5%
Cc1ccc(S(=O)(=O)N2CCCc3cc(NS(=O)(=O)c4cc(F)ccc4F)ccc32)cc1	-18.2%	3.7%
O=C(CN1CCN(CCN2C(=O)c3cccc4cccc(c34)C2=O)CC1)c1ccc(F)cc1	?	-28.4%
COC(=O)c1ccc(CSc2nc3scc(-c4cccs4)c3c(=O)[nH]2)o1	15.8µM*	-7.0%
O=C(c1noc2c1CCCCC2)N1CCN(c2cccc(C(F)(F)F)c2)CC1	18.9%	-13.7%
Cc1ccc(CCNC(=O)c2ccc3c(c2)c(C)c(C)n3Cc2ccccc2)cc1	12.6µM*	1.7%
COc1cc(C/C=C\c2ccccc2)c(OC)cc1O	1.0%	-6.0%
SMILES	Cruzain noTriton	Cruzain Triton
Cc1ccccc1C(=O)OCc1cc(=O)n2nc(C3CCCCC3)sc2n1	-13.1%	-4.3%
CCc1ccc(-c2cc(C)no2)cc1S(=O)(=O)N1CCN(c2cccc(Cl)c2)CC1	25.1µM*	-3.0%
COCc1cc(Sc2ccc(Cl)cc2)nc(-c2ccccc2)n1	-6.4%	0.0%
Cc1ccc(-n2nnnc2SCC(=O)c2cc(C)n(CC3CCCO3)c2C)cc1 (configuration not stated)	12.1%	-0.6%
Cc1ccc(/C=C/C(=O)Nc2nc3ccccc3[nH]2)cc1	25.1µM*	2.9%
Cc1cccc(OCC(=O)Nc2c(C(=O)N3CCN(c4ccccc4)CC3)oc3ccccc23)c1	?	-6.3%
CCOc1ccccc1NC(=O)CSC1=C(C#N)C(c2ccco2)C(C(=O)Nc2nc3ccccc3s2)=C(C)N1 (configuration not stated)	7.94µM*	-8.6%
N[C@@H](Cc1ccnnc1)C(=O)O	8.6%	1.1%
Cc1noc(NS(=O)(=O)c2ccc(NC(=O)c3ccc(Br)cc3)cc2)c1C	-3.2%	-5.5%
O=C(N[C@H]1CCCc2ccccc21)O[C@@H]1C(=O)c2cc(Br)ccc2O[C@H]1c1ccc2c(c1)OCO2	-11.7%	2.9%
COc1ccc(CCNC(=O)c2cc(Nc3cc(C)cc(C)c3)nc3ccccc23)cc1OC	?	-11.7%
CCCCc1ccc(-c2c(C#N)c(N)nc3c2CCCC3)s1	25.1µM*	5.2%
COc1ccc(-c2nc3cc(NC(=O)c4ccc(C)cc4)ccc3o2)cc1Cl	6.0%	1.8%
N#Cc1nc(-c2ccco2)oc1N1CCN(C(c2ccccc2)c2ccccc2)CC1	?	-13.3%
CC(=O)Nc1cc(C(=O)NCc2ccc(F)cc2)ccc1Sc1ccc(C)cc1	1.2%	0.5%
C/C(=N\Nc1nc2ccccc2s1)c1cccs1	-23.5%	-11.0%
CCOc1ccc(OCC)c(NC(=O)CCc2c(C)nc3c(c2C)c(=O)n(C)c(=O)n3C)c1	7.0%	1.1%
CC(=O)C1=C(C)NC(SCC(=O)c2cc(Cl)ccc2Cl)=C(C#N)C1c1ccco1 (configuration not stated)	25.1µM*	-17.9%
COc1cccc([C@@H]2Oc3ccc(OC)cc3C(=O)[C@H]2OC(=O)NCCc2ccc(OC)c(OC)c2)c1	12.7%	-0.2%
COc1cccc(C2=Nc3cccc4cccc(c34)N2)c1	15.8µM*	-7.3%
COc1cc2nc(SCc3ccc(F)cc3)n(Cc3cccs3)c(=N)c2cc1OC	?	5.3%
CC[C@@H]1CN2CCc3cc(OC)c(OC)cc3[C@@H]2C[C@@H]1C[C@H]1NCCc2cc(OC)c(OC)cc21	-3.3%	0.1%
N=c1oc2ccc3ccccc3c2cc1-c1nc(-c2ccccc2)cs1	25.1µM*	-5.3%
COc1ccc(OC)c(S(=O)(=O)NCc2ccccc2)c1	-2.3%	-1.6%
O=C(Nc1ccc(Cl)c(Cl)c1)C1CC(=O)N(c2ccc(Br)cc2)C1 (configuration not stated)	20µM*	-9.4%
SMILES	Cruzain noTriton	Cruzain Triton
COc1ccccc1Nc1nn2c(=O)c3ccc(C(=O)NCCc4ccccc4)cc3nc2s1	-20.5%	-2.8%
COc1cc(NC(=O)c2ccc(C)c(Cl)c2)ccc1NC(=O)c1cc2ccccc2o1	-5.2%	0.3%
CN(C)c1ccc(NC(=O)c2ccc([N+](=O)[O-])cc2Cl)cc1	?	-0.8%
COc1ccc(NC(=O)CCC(=O)OC(C(=O)c2ccccc2)c2ccccc2)cc1 (configuration not stated)	-8.4%	-11.5%
Cn1c(C(=O)NCCN2CCN(c3ccccc3F)CC2)cc2c(=O)n(C)c3ccccc3c21	-9.8%	-3.9%
NS(=O)(=O)c1cc2c(cc1Cl)=NC(CCC(=O)O)=NS=2(=O)O	-1.0%	1.8%
Cc1ccc(CN2CCSc3ccc(C(=O)Nc4cc(C)cc(C)c4)cc32)cc1	10µM*	-19.2%
Cc1nc2cc(NC(=O)N3CCN(c4ccccn4)CC3)ccc2o1	2.8%	7.8%

Compound activity as filed in PubChem BioAssay.
